Hits are enriched below; roughly 4.7% of the tested compounds scored in any of these assays.
ATXN viability: viability counter-screen for ATXN expression inhibitors; Potency, µM (highest dose often 56.7 µM), most hits filed as cytotoxic; 400,000 tested, 0.49% active; AID 651635; S2 cells (HEK-293 line with an ATXN2-luciferase reporter) viability, CellTiter-Fluor protease fluorescence, 24 h; also: nearly all actives have a fitted effect of over 40% in size
TGFb SMAD3 inh: inhibitors of TGF-b signaling; HepG2 CAGA-GFP TGF-b/SMAD3 reporter, GFP fluorescence, 18 h; TGF-beta stimulated, 500 pg/mL final; Potency, µM (highest dose often 46.1 µM), usual class: inhibitors; 410,000 tested, 1.2% active; also: nearly all actives have a fitted effect of over 65% in size
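TGF-beta reporter screen: HEPG2 CAGA-GFP, 1% FBS, 500 pg/mL TGF-beta final, 18 h; per-cell GFP summed per well; curves fitted and categorized by class.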
DRD3 agonist: agonists of human D3 dopamine receptor; AID 652048; 410,000 tested, 0.58% active; max activation, %; P35462; D3R DiscoveRx beta-arrestin cells, luminescence, 90 min; in the data active = max activation above about 30%
Target sequence (P35462 whole entry, looked up): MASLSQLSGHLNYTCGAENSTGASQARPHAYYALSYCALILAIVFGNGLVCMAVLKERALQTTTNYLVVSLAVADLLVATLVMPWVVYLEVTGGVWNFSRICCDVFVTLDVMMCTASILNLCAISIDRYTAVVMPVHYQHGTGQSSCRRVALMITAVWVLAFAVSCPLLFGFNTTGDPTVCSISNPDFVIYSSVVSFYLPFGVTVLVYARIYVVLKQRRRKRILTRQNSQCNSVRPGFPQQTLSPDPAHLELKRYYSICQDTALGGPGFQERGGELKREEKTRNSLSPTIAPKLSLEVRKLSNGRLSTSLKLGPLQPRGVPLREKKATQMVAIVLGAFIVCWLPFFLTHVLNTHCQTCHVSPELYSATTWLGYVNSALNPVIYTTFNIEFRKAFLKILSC
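Cells at 1500/well, incubated overnight, then treated with pinned compounds (dopamine as control) for 90 min at 37 degrees C. DiscoveRx reagent added for 30 - 60 minutes at room temperature; luminescence read.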
DRD3 antagonist: antagonists of human D3 dopamine receptor; D3R cells, DiscoveRx beta-arrestin luminescence, antagonist mode; hits give low values; max response, negative = inhibition, %; 360,000 tested, 2.5% active; P35462; AID 652054; in the data active = max response below about -50%; inconclusive = no clear call, values can overlap the other calls
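Cells plated overnight at 1500 cells/well, then exposed to library compounds with dopamine controls for 90 minutes at 37 degrees C. DiscoveRx reagent added for 30–60 minutes at room temperature; luminescence read, quantitative HTS format.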
HepG2 tox-1: HepG2 cytotoxicity, counter-screen for TGF-b inhibitors; HepG2 CAGA-GFP viability, ATP luminescence, 18 h; Potency, µM (titrated, usually from 46.1 µM), usual class: cytotoxic; 410,000 tested, 0.76% active; AID 588856
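CellTiter-Glo luminescence gave cytotoxicity after 18 hours at 37 degrees C. The cells were HepG2 CAGA-GFP in 1% FBS DMEM, stimulated with 500 pg/mL TGF-beta after compound addition. %Activity was normalised to no-cell wells (complete cell-killing) and DMSO (no toxicity), and curves were fitted and classified.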
ATXN2 expr inh: inhibitors of ATXN2 expression | 360,000 tested, 0.72% active | AID 1745845 | Potency, µM (titrated, usually from 57 µM), usual class: inhibitors | HEK-293 ATXN2-luciferase reporter, luminescence, 24 h; also: nearly all actives have a fitted effect of over 55% in size
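qHTS (up to 57 uM final) was run with 24 h compound exposure of reporter cells at 37 °C. Each well was multiplexed: SteadyGlo luminescence measured ATXN2-luciferase expression after a fluorogenic Gly-Phe-AFC viability readout (25 uM final).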
TGFb CAGA inh: confirmation of TGF-b signaling inhibitors in HepG2 reporter cells | 1,600 tested, 63% active | shares compounds with TGFb SMAD3 inh | HepG2 CAGA-GFP TGF-b reporter, GFP fluorescence, 18 h; cells stimulated with TGF-beta, 500 pg/mL | Potency, µM (titrated, usually from 46.1 µM), usual class: inhibitors; also: nearly all actives have a fitted effect of over 65% in size
HepG2 tox-2: toxic to HepG2 cells in TGF-b counterscreen. 1,600 tested, 27% active. Potency, µM (doses to about 46.1 µM), usual class: inhibitors. shares compounds with TGFb SMAD3 inh. HepG2 CAGA-GFP viability, ATP luminescence, 18 h; cells stimulated with TGF-beta, 500 pg/mL; also: nearly all actives have a fitted effect of over 70% in size
CCL64 TGFb inh: blocks TGF-b signaling in CCL64 reporter cells; 1,600 tested, 41% active; AID 720536; CCL64 CAGA-GFP reporter, TGF-b stimulated, GFP fluorescence, 18 h; Potency, µM (top dose mostly 46.1 µM), usual class: inhibitors; shares compounds with TGFb SMAD3 inh; also: nearly all actives have a fitted effect of over 65% in size
COP TGFb inh: blocks TGF-b signaling in HepG2 COP reporter; shares compounds with TGFb SMAD3 inh; HepG2 COP-GFP TGF-b reporter, GFP fluorescence, 18 h; cells stimulated by added recombinant TGF-beta; Potency, µM (top dose mostly 46.1 µM), actives largely listed as inhibitors; 1,600 tested, 3% active; AID 720537; also: nearly all actives have a fitted effect of over 70% in size
Numbers stand for hits; - = inactive; ? = inconclusive; . = no result shown. Unless noted, calls follow the shape of the dose curve; as a rule, active = well fitted curve in the direction sought with a large enough effect; inconclusive = small, poorly fitted or top-dose-only effect, or another doubt; inactive = no such curve, though single readings can be large; an effect the other way counts as inactive or inconclusive.

SMILES	ATXN viability	TGFb SMAD3 inh	DRD3 agonist	DRD3 antagonist	HepG2 tox-1	ATXN2 expr inh	TGFb CAGA inh	HepG2 tox-2	CCL64 TGFb inh	COP TGFb inh
COc1ccc(-n2c(CCNC(=O)c3ccccc3C(F)(F)F)nnc2SC)cc1	-	.	.	.	.	.	.	.	.	.
C=CCC[C@@H](Cc1ccc(F)cc1)C(=O)OC[C@@H](NC(=O)[C@@H](CC=C)CC(=O)N(CCO)Cc1ccccc1)c1ccccc1	?	11.2µM	-	-	-	?	14.6µM	-	?	-
CCc1cc2ccc(C)cc2nc1SCC(=O)c1ccc(NC(C)=O)cc1	-	?	-	-	-	-	.	.	.	.
Cc1ccc(S(=O)(=O)/N=C2\C=C(Nc3ccc(O)cc3)C(=O)c3ccccc32)cc1	4µM	1.3µM	-	-94	3.2µM	6.3µM	1.3µM	2.3µM	5.2µM	?
COc1ccc(CC(=O)Nc2c(C(=O)N3CCN(c4ccccc4F)CC3)oc3ccccc23)cc1OC	.	-	-	.	-	.	.	.	.	.
COc1ccccc1NS(=O)(=O)c1ccc(-c2cnc(C3CC3)o2)cc1	-	11µM	-	?	-	.	?	?	?	-
CCOc1ccccc1NC(=O)C(c1ccccc1)N1Cc2ccccc2C1=O (centres undefined)	.	-	-	.	-	.	.	.	.	.
CNC(=O)C1CCC(Cn2c(=O)c3sccc3n(CC(=O)Nc3ccc(C)cc3C)c2=O)CC1 (centres undefined)	-	-	-	.	-	-	.	.	.	.
COc1ccc2nc(N(CCN(C)C)C(=O)/C=C/c3cccs3)sc2c1	?	?	-	-	-	.	.	.	.	.
Cc1cccc(N(C)S(=O)(=O)c2ccc(-c3cnc(C4CC4)o3)cc2)c1	?	7.9µM	-	-	-	.	4.6µM	?	6.5µM	-
COc1ccc(CC(N)c2csc(NC(=O)Nc3ccccc3C(C)C)n2)cc1 (centres undefined)	?	5.6µM	-	-55	-	?	?	?	?	?
O=C(Nc1ccccc1)[C@@H]1CC=C[C@@H]2CCN(Cc3ccc(Cl)c(Cl)c3)C(=O)[C@@H]21	?	13µM	-	-	-	-	21µM	?	?	-
Cc1ccc(-c2csc(N(CCO)CCCn3c(C(F)(F)F)nc4cc(C(F)(F)F)ccc43)n2)cc1	?	7.1µM	-	-	-	-	21µM	-	?	-
O=CC(=O)c1ccc(F)cc1	.	-	.	.	-	.	.	.	.	.
COc1ccc(CNC(=S)N/N=C/c2ccc(O)c(OC)c2)cc1	-	11.2µM	-	-	-	-	-	-	-	-
COc1ccc(Nc2nnc(-c3ccc(C)cc3)c3ccccc23)cc1C(=O)N1CCCCC1	?	15.8µM	-	-	-	?	-	?	?	-
COc1ccc(C(=O)NN(C)c2nc(C(F)(F)F)nc3ccccc23)cc1	?	?	-	-	-	-	?	-	?	-
Cc1ccc(NC(=O)CN2CCN(C(=O)c3ccco3)CC2)cc1	-	-	-	-	-	-	.	.	.	.
COc1ccc(O)c(-c2cc(-c3ccccc3Cl)[nH]n2)c1	?	7.94µM	-	-	-	-	18.4µM	?	25.9µM	-
O=S(=O)(Nc1ccc2c(c1)OCCO2)c1ccc2oc3ccccc3c2c1	-	10µM	-	-	-	-	23µM	?	?	-
C=C(NNC(C)=O)c1ccc(O)cc1	.	-	.	.	-	.	.	.	.	.
COC(=O)C(Cc1ccccc1)NC(=O)C(CC(C)C)NC(=O)OC(C)(C)C (centres undefined)	?	-	-	-	-	-	.	.	.	.
CCCCC(=O)OCC(=O)[C@H]1[C@H](C)C[C@H]2[C@@H]3C[C@H](F)C4=CC(=O)C=C[C@]4(C)[C@@]3(F)[C@@H](O)C[C@@]21C	-	.	-	.	.	-	.	.	.	.
COC(=O)c1ccccc1NC1=C/C(=N\S(=O)(=O)c2cccs2)c2ccccc2C1=O	7.1µM	?	-	-93	-	4µM	7.3µM	15µM	3.3µM	16µM
O=C(c1ccc2c3c(cccc13)CC2)C1CCCN(Cc2ccncc2)C1 (centres undefined)	-	7.94µM	-	-52.9	-	.	-	?	?	-
SMILES	ATXN viability	TGFb SMAD3 inh	DRD3 agonist	DRD3 antagonist	HepG2 tox-1	ATXN2 expr inh	TGFb CAGA inh	HepG2 tox-2	CCL64 TGFb inh	COP TGFb inh
Cc1cnc(-n2ncc(C(=O)NCC3CCCN(C)C3)c2C)nc1-c1cccs1 (centres undefined)	-	.	.	.	.	.	.	.	.	.
Cc1ccccc1OCC(O)Cn1c(=N)n(Cc2ccccc2)c2ccccc21 (centres undefined)	31.6µM	7.08µM	-	-	7.94µM	?	?	?	?	-
O=[N+]([O-])c1ccc(S(=O)(=O)N/N=C/c2ccc3c(c2)OCO3)cc1	-	-	-	-	-	-	.	.	.	.
CCC(C)[C@H]1COCCS(=O)(=O)N1Cc1ccccc1F (some centres undefined)	-	?	-	-	-	-	.	.	.	.
COc1ccc2nc(NC(=O)CN3CCOCC3)sc2c1	-	-	-	-	-	-	.	.	.	.
CC(C)(C)n1ncc2c(=O)n(Cc3ccccc3-c3ccccc3)cnc21	.	-	.	.	-	.	.	.	.	.
O=C(Nc1ccc(S(=O)(=O)N2CCOCC2)cc1)c1cccs1	-	-	-	-	-	-	.	.	.	.
O=C1C=C(Nc2ccccc2)C(=O)c2ccccc21	?	4µM	-	-	5µM	-	6.5µM	15µM	?	-
COc1ccc(-c2noc(CSc3nc4ccccc4[nH]3)n2)cc1OC	-	?	-	.	-	?	.	.	.	.

Compound activity: PubChem BioAssay, National Center for Advancing Translational Sciences (NCATS)
